PubChem BioAssay (NCI)
The panel holds about 79,000 compounds, 15% with a hit somewhere; the sample as a whole holds those more often. Calls of active or inactive are those of the source. Rule as the data show it: active = growth inhibition above about 70%; inactive = the rest.

experiment: NCI Yeast Anticancer Drug Screen. Data for the sgs1 mgt1 strain (AID 161);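 also: 0% = growth of cultures given vehicle only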; settings: S. cerevisiae sgs1 mgt1 strain, at 50.0 µM, hits give high values
Summary of the method: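 Yeast cells carrying a defined DNA-repair defect were exposed to test compounds. Growth inhibition was measured relative to vehicle-treated controls.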

Question: With `CCCCCCCCCCCCCCCC1=NCCN1C` as the compound, how does the growth inhibition read?
Answer: 54.9% (inactive)

Question: With `C=CCNC(=O)c1ccccc1C(=O)O` as the compound, how does the growth inhibition read?
Answer: 28.2% (inactive)

Question: Which growth inhibition does the source give for `O=C(Nc1ccc(Cl)cc1Cl)OC(Cn1cncn1)c1ccc(Cl)cc1Cl` (configuration not stated) here?
Answer: 90.5% (active)

Question: For `CC1=C(C)CC2C(=O)C(C(O)CC(C)C)=CC(=O)C2C1` (configuration not stated), which growth inhibition is on record?
Answer: 98.8% (active)

Question: For `BrCc1ccccc1C[P+](c1ccccc1)(c1ccccc1)c1ccccc1`, which growth inhibition is on record?
Answer: 85.5% (active)

Question: With `Cc1cn(C(C#N)=C(C#N)C#N)c2ccccc12` as the compound, how does the growth inhibition read?
Answer: -4.65% (inactive)

Question: Which growth inhibition does the source give for `O=C1OCCCOC(=O)c2cc(ccc2O)OCC#CC#CCOc2ccc(O)c1c2` here?
Answer: 16.1% (inactive)

Question: For `O=[N+]([O-])c1cc2ccc(O)cc2c2ccccc12`, which growth inhibition is on record?
Answer: 96.3% (active)

Question: Which growth inhibition does the source give for `COc1cc2c(oc(=O)c3cc(C)cc(OC)c32)c2c(C3OC(C)C(O)C(C)(O)C3O)ccc(O)c12` (configuration not stated) here?
Answer: 90.4% (active)

Question: Which growth inhibition does the source give for `Oc1c(Cl)cc(Cl)c(Cc2c(Cl)cc(Cl)c(O)c2Cl)c1Cl` here?
Answer: -10.2% (inactive)

Question: For `N#CI1OC(C(F)(F)F)(C(F)(F)F)c2ccccc21`, which growth inhibition is on record?
Answer: 87.7% (active)

Question: Which growth inhibition does the source give for `c1ccc2c(c1)[nH]c1c[n+]3c(c[n+]12)[nH]c1ccccc13` here?
Answer: 58.9% (inactive)

Question: Which growth inhibition does the source give for `CC1Cc2cc(O)c(O)cc2-c2cc(O)c(O)cc2CC1C` (configuration not stated) here?
Answer: 80.7% (active)

Question: With `COc1ccc(C2c3cc4c(cc3OC(C)(O)C2C)OCO4)cc1` (configuration not stated) as the compound, how does the growth inhibition read?
Answer: 92% (active)

Question: For `Cc1ccc(C2(O)CC(c3ccc([N+](=O)[O-])o3)=NN2C(=O)COc2ccc(Cl)cc2)cc1` (configuration not stated), which growth inhibition is on record?
Answer: 52.6% (inactive)

Question: For `CCO[Si](CC)(OCC)OCC`, which growth inhibition is on record?
Answer: -12.2% (inactive)

Question: Which growth inhibition does the source give for `C/C=C(/CCC1NCCC2c3ccccc3NC12)[Si](C)(C)C` (configuration not stated) here?
Answer: 59.6% (inactive)
